# Data taken from PubChem BioAssay (EPA / NIEHS).
# Active and inactive are the calls of the source. Rule for the calls: active = hit-call score of the fitted dose curve at least 0.9, where 1 is the maximum; inactive = score below 0.9.
# Legend:
# Settings in all cases: mRNA level, 48 h; actives raise or lower the signal
# MYC, MYC (gene 4609) = experiment: LTEA_HepaRG_MYC: Life Technologies and Expression Analysis (LTEA) Assay for MYC using HepaRG (AID 2283518)
# In short: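 qRT-PCR read-out of MYC transcript (Fluidigm TaqMan, housekeeping-normalized) after 48 h chemical exposure of HepaRG cells; eight concentrations, top 100 uM, half-log steps. Bidirectional curve fitting against 0.5% DMSO vehicle baseline.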
# [1] = read-out: matrix metalloproteinase-3 (MMP3), MMP3 (gene 4314); experiment: LTEA_HepaRG_MMP3: Life Technologies and Expression Analysis (LTEA) Assay for matrix metalloproteinase-3 (MMP3) using HepaRG (AID 2283519)
# In short: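 HepaRG cells (~100,000/well) in serum-free induction medium were dosed in duplicate for 48 h with an 8-point half-log series from 100 uM, 0.5% DMSO. MMP3 mRNA was quantified by Fluidigm TaqMan qRT-PCR, normalized to three housekeeping genes.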
# [2] = read-out: Paternally Expressed 10 (PEG10), PEG10 (gene 23089); experiment: LTEA_HepaRG_PEG10: Life Technologies and Expression Analysis (LTEA) Assay for Paternally Expressed 10 (PEG10) using HepaRG (AID 2283520)
# In short: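 HepaRG, 48 h post-plating → serum-free induction medium → 48 h chemical exposure (duplicate, 8-pt, max 100 uM, half-log, 0.5% DMSO) → lysis in RLT → TaqMan qRT-PCR for PEG10, ACTB/GAPDH/POLR2A normalisation.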
# [3] = read-out: Nuclear factor NF-kappa-B p105 subunit (Homo sapiens) (UniProt P19838); experiment: LTEA_HepaRG_NFKB1: Life Technologies and Expression Analysis (LTEA) Assay for Nuclear Factor Kappa B Subunit 1 (NFKB1) using HepaRG (AID 2283521);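 note: TaqMan qRT-PCR transcript normalised to ACTB GAPDH and POLR2A housekeeping genes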
# In short: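 HepaRG, 48 h exposure; 8-pt half-log series from 100 uM in 0.5% DMSO; duplicates. Readout: NFKB1 mRNA by qRT-PCR (Fluidigm arrays), housekeeping-normalized. Gain/loss fit vs DMSO baseline.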
# [4] = read-out: Protein phosphatase 2A (PPP2R4), PTPA (gene 5524); experiment: LTEA_HepaRG_PPP2R4: Life Technologies and Expression Analysis (LTEA) Assay for Protein phosphatase 2A (PPP2R4) using HepaRG (AID 2283522)
# In short: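 Readout is PPP2R4 transcript level by microfluidic qRT-PCR after 48 h chemical treatment of human HepaRG liver cells. Concentrations spanned 100 uM downward in half-log steps; gain or loss of signal was fitted relative to DMSO.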
# [5] = read-out: Phosphatase and tensin (PTEN), PTEN (gene 5728); experiment: LTEA_HepaRG_PTEN: Life Technologies and Expression Analysis (LTEA) Assay for Phosphatase and tensin (PTEN) using HepaRG (AID 2283523)
# In short: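 HepaRG cells, 48 h after plating, exposed in duplicate for 48 h in serum-free induction medium to 8 half-log concentrations up to 100 uM (0.5% DMSO). PTEN mRNA by qRT-PCR, normalized to ACTB, GAPDH, POLR2A; bidirectional fit versus DMSO.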
# [6] = read-out: solute carrier (SLC22A1), SLC22A1 (gene 6580); experiment: LTEA_HepaRG_SLC22A1: Life Technologies and Expression Analysis (LTEA) Assay for solute carrier (SLC22A1) using HepaRG (AID 2283524)
# In short: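 Differentiated human HepaRG cells in serum-free induction medium, exposed 48 h in duplicate to 8-point half-log series from 100 µM top in 0.5% DMSO. SLC22A1 mRNA by TaqMan qRT-PCR normalized to ACTB, GAPDH, POLR2A; bidirectional fit versus DMSO.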
# [7] = read-out: Pyruvate Dehydrogenase Kinase 4 (PDK4), PDK4 (gene 5166); experiment: LTEA_HepaRG_PDK4: Life Technologies and Expression Analysis (LTEA) Assay for Pyruvate Dehydrogenase Kinase 4 (PDK4) using HepaRG (AID 2283525)
# In short: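 HepaRG cells plated 48 h, then switched to serum-free induction medium and exposed in duplicate for 48 h to 8 half-log concentrations from 100 uM in 0.5% DMSO. PDK4 mRNA measured by qRT-PCR, normalized to ACTB, GAPDH and POLR2A; bidirectional fit versus DMSO.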
# [8] = read-out: NAD(P)H dehydrogenase [quinone] 1 (NQO1), NQO1 (gene 1728); experiment: LTEA_HepaRG_NQO1: Life Technologies and Expression Analysis (LTEA) Assay for NAD(P)H dehydrogenase [quinone] 1 (NQO1) using HepaRG (AID 2283526)
# In short: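 HepaRG, 48 h post-plating → serum-free induction medium → test chemical 48 h (duplicate, 100 uM top, half-log x8, 0.5% DMSO) → RNA isolation → qRT-PCR, ACTB/GAPDH/POLR2A normalization; bidirectional curve fit vs DMSO baseline.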
# [9] = read-out: Nuclear factor erythroid 2-related factor 2 (Homo sapiens) (UniProt Q16236); experiment: LTEA_HepaRG_NFE2L2: Life Technologies and Expression Analysis (LTEA) Assay for Nuclear factor erythroid 2-related factor 2 (NFE2L2) Transcription Factor using HepaRG (AID 2283527);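 note: TaqMan qRT-PCR transcript level normalised to ACTB GAPDH and POLR2A housekeeping genes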
# In short: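 Differentiated human HepaRG cells, serum-free induction medium, exposed 48 h in duplicate to eight half-log concentrations up to 100 uM in 0.5% DMSO. NFE2L2 mRNA by Fluidigm TaqMan qRT-PCR, normalised to ACTB, GAPDH, POLR2A; bidirectional change versus DMSO.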
# [10] = read-out: succinate dehydrogenase complex iron sulfur subunit B (SDHB), SDHB (gene 6390); experiment: LTEA_HepaRG_SDHB: Life Technologies and Expression Analysis (LTEA) Assay for succinate dehydrogenase complex iron sulfur subunit B (SDHB) using HepaRG (AID 2283528)
# In short: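 Readout is SDHB transcript level by qRT-PCR, normalised to three housekeeping genes and fitted bidirectionally against 0.5% DMSO vehicle. Human HepaRG cells were treated for 48 h at up to 100 uM.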
# [11] = read-out: Signal transducer and activator of transcription 3 (Homo sapiens) (UniProt P40763); experiment: LTEA_HepaRG_STAT3: Life Technologies and Expression Analysis (LTEA) Assay for Signal transducer and activator of transcription (STAT3) using HepaRG (AID 2283529)
# In short: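 Differentiated HepaRG cells, serum-free induction medium, dosed 48 h in duplicate, 8 half-log concentrations from 100 uM in 0.5% DMSO. STAT3 mRNA by qRT-PCR, normalised to ACTB, GAPDH, POLR2A; bidirectional fit versus DMSO.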
# [12] = read-out: sulfotransferase 2A1 (SULT2A1), SULT2A1 (gene 6822); experiment: LTEA_HepaRG_SULT2A1: Life Technologies and Expression Analysis (LTEA) Assay for sulfotransferase 2A1 (SULT2A1) using HepaRG (AID 2283531)
# In short: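 HepaRG, 48 h chemical exposure, 8-pt half-log curve from 100 uM in 0.5% DMSO, duplicates. Readout: TaqMan qRT-PCR of SULT2A1 mRNA, housekeeping-normalized. Bidirectional fit vs DMSO baseline.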
# TIMP1, TIMP1 (gene 7076) = experiment: LTEA_HepaRG_TIMP1: Life Technologies and Expression Analysis (LTEA) Assay for TIMP1 using HepaRG (AID 2283534);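 note: TaqMan qRT-PCR signal normalized to ACTB GAPDH and POLR2A housekeeping genes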
# In short: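 HepaRG, 48 h exposure, 8-pt half-log series from 100 uM in 0.5% DMSO, duplicates; TIMP1 transcript by Fluidigm qRT-PCR, housekeeping-normalized; bidirectional curve fit vs DMSO baseline.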
# [13] = read-out: Tumor necrosis factor receptor 1 (TNFRSF1A), TNFRSF1A (gene 7132); experiment: LTEA_HepaRG_TNFRSF1A: Life Technologies and Expression Analysis (LTEA) Assay for Tumor necrosis factor receptor 1 (TNFRSF1A) using HepaRG (AID 2283535)
# In short: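 HepaRG, 48 h plating then 48 h chemical exposure, serum-free induction media; 8-pt CRC from 100 uM, half-log, 0.5% DMSO vehicle, duplicates. Readout: TaqMan qRT-PCR (Fluidigm), housekeeping-gene normalized; bidirectional fit vs DMSO.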
# [14] = read-out: Thyroid Hormone Responsive (THRSP), THRSP (gene 7069); experiment: LTEA_HepaRG_THRSP: Life Technologies and Expression Analysis (LTEA) Assay for Thyroid Hormone Responsive (THRSP) using HepaRG (AID 2283536)
# In short: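 Differentiated HepaRG cells treated 48 h in serum-free induction medium with 8 half-log concentrations up to 100 uM (0.5% DMSO), duplicates. THRSP mRNA by TaqMan qRT-PCR normalised to ACTB, GAPDH, POLR2A; bidirectional fit versus DMSO.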
# [15] = read-out: Cellular tumor antigen p53 (Homo sapiens) (UniProt P04637); experiment: LTEA_HepaRG_TP53: Life Technologies and Expression Analysis (LTEA) Assay for Tumor Protein P53 (TP53) using HepaRG (AID 2283537)
# In short: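 Read-out is TP53 transcript level by microfluidic qRT-PCR, normalised to three housekeeping genes and fitted bidirectionally against DMSO. Human HepaRG cells received compounds for 48 h, highest concentration 100 uM.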
# [16] = read-out: solute carrier (SLCO1B1), SLCO1B1 (gene 10599); experiment: LTEA_HepaRG_SLCO1B1: Life Technologies and Expression Analysis (LTEA) Assay for solute carrier (SLCO1B1) using HepaRG (AID 2283530)
# In short: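 SLCO1B1 transcript read by qRT-PCR (Fluidigm arrays), normalized to three housekeeping genes, after 48 h chemical exposure of HepaRG cells; bidirectional concentration-response fitting versus 0.5% DMSO baseline. Eight-point half-log series, maximum 100 uM.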
# [17] = read-out: Transforming Growth Factor (TGFA), TGFA (gene 7039); experiment: LTEA_HepaRG_TGFA: Life Technologies and Expression Analysis (LTEA) Assay for Transforming Growth Factor (TGFA) using HepaRG (AID 2283532)
# In short: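 Differentiated HepaRG cells exposed 48 hours in serum-free induction medium, 0.5% DMSO vehicle, 8-point half-log series from 100 uM, in duplicate. TGFA mRNA by TaqMan qRT-PCR, normalised to ACTB, GAPDH, POLR2A; bidirectional fit versus DMSO.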
# [18] = read-out: Transforming Growth Factor (TGFB1), TGFB1 (gene 7040); experiment: LTEA_HepaRG_TGFB1: Life Technologies and Expression Analysis (LTEA) Assay for Transforming Growth Factor (TGFB1) Transporter using HepaRG (AID 2283533)
# In short: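 qRT-PCR readout of TGFB1 transcript in HepaRG lysates, normalized to three housekeeping genes; gain or loss of signal fitted relative to 0.5% DMSO vehicle. Exposure: 48 h, 8-point curve from 100 uM, duplicate wells.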
# Nuclear factor NF-kappa-B p105 subunit (Homo sapiens), sequence (P19838 whole entry, looked up): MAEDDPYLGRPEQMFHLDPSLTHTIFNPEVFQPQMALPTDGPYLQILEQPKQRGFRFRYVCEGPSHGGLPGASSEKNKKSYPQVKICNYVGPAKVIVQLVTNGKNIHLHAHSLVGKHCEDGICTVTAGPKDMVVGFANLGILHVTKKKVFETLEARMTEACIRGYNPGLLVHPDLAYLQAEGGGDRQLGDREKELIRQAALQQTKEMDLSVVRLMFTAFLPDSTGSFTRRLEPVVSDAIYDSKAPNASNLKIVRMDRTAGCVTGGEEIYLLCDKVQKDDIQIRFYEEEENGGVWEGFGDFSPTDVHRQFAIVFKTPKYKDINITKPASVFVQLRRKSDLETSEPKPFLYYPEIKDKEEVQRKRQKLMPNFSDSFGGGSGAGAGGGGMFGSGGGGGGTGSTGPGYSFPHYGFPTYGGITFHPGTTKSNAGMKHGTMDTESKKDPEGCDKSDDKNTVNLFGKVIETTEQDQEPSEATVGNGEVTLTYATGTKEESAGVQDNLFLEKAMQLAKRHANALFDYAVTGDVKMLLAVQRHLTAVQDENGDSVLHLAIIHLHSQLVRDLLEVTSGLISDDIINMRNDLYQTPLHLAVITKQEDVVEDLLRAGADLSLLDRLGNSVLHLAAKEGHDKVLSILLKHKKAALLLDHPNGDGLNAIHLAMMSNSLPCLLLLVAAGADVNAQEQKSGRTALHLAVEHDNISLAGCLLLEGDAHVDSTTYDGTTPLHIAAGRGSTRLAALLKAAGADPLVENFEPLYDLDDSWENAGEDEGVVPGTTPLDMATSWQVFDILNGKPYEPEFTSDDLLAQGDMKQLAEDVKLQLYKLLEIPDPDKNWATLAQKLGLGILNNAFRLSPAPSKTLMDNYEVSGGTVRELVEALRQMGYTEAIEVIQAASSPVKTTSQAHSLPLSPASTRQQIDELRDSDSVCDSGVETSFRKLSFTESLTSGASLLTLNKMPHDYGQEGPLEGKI
# Cellular tumor antigen p53 (Homo sapiens), sequence (P04637 whole entry, looked up): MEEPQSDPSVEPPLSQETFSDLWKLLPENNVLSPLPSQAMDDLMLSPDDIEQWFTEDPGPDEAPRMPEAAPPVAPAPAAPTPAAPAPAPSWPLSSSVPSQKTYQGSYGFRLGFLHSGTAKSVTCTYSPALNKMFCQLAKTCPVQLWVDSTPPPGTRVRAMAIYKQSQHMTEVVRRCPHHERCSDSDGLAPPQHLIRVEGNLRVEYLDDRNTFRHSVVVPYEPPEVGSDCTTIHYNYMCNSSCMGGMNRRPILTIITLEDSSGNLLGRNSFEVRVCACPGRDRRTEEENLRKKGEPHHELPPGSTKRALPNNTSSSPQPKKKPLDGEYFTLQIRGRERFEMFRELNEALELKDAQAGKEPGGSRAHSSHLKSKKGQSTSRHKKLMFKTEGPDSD
# Signal transducer and activator of transcription 3 (Homo sapiens), sequence (P40763 whole entry, looked up): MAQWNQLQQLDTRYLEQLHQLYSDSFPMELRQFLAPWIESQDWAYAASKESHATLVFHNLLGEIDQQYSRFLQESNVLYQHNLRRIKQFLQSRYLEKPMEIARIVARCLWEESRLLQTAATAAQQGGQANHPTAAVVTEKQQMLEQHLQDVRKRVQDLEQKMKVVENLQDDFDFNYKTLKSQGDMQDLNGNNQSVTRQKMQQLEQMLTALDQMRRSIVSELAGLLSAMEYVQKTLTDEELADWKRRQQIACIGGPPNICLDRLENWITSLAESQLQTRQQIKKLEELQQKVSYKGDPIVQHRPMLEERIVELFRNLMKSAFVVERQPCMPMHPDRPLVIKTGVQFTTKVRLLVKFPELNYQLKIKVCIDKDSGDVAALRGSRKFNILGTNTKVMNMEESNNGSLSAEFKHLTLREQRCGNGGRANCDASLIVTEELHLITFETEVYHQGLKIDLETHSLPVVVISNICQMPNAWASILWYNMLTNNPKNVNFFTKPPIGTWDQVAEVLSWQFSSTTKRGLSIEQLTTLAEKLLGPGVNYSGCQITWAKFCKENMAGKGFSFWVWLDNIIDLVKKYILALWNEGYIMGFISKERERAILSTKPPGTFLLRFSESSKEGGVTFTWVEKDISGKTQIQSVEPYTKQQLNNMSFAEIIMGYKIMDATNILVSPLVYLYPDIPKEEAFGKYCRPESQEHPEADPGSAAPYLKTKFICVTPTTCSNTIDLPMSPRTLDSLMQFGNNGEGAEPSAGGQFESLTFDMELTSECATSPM
# Nuclear factor erythroid 2-related factor 2 (Homo sapiens), sequence (Q16236 whole entry, looked up): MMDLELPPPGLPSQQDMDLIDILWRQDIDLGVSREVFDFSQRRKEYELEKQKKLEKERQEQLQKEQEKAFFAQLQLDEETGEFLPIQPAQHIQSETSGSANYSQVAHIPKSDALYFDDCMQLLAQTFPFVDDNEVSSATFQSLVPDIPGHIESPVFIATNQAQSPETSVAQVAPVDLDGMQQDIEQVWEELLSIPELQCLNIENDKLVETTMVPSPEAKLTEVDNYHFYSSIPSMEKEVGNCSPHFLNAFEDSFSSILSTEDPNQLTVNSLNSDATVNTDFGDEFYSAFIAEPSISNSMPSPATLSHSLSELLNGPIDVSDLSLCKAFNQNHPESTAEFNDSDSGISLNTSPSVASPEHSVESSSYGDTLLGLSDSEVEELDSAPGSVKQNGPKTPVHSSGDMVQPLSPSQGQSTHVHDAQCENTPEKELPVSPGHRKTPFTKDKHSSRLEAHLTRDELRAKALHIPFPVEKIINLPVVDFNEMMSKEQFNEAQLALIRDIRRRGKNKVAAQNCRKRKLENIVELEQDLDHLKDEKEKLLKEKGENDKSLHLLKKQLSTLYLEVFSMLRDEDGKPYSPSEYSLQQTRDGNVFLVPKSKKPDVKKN
compound,measurement,setting,value
CC(O)CO (configuration not stated),outcome,"MYC, MYC (gene 4609)",inactive
same,outcome,[1],inactive
same,outcome,[2],inactive
same,outcome,[3],inactive
same,outcome,[4],inactive
same,outcome,[5],inactive
same,outcome,[6],inactive
same,outcome,[7],inactive
same,outcome,[8],inactive
same,outcome,[9],inactive
same,outcome,[10],inactive
same,outcome,[11],inactive
same,outcome,[12],inactive
same,outcome,"TIMP1, TIMP1 (gene 7076)",inactive
same,outcome,[13],inactive
same,outcome,[14],inactive
same,outcome,[15],inactive
Nc1cccc2c(N)cccc12,outcome,"MYC, MYC (gene 4609)",inactive
same,outcome,[1],inactive
same,AC50,[2],9.92 µM (active)
same,outcome,[3],inactive
same,outcome,[4],inactive
same,outcome,[5],inactive
same,AC50,[6],50 µM (active)
same,outcome,[7],inactive
same,outcome,[9],inactive
same,outcome,[10],inactive
same,outcome,[11],inactive
same,AC50,[16],9.92 µM (active)
same,outcome,[12],inactive
same,outcome,"TIMP1, TIMP1 (gene 7076)",inactive
same,outcome,[13],inactive
same,AC50,[14],10.9 µM (active)
same,outcome,[15],inactive
c1ccc2c(c1)Cc1ccccc1-2,outcome,"MYC, MYC (gene 4609)",inactive
same,outcome,[1],inactive
same,outcome,[2],inactive
same,outcome,[3],inactive
same,outcome,[4],inactive
same,outcome,[5],inactive
same,outcome,[6],inactive
same,outcome,[7],inactive
same,outcome,[9],inactive
same,outcome,[10],inactive
same,outcome,[11],inactive
same,outcome,[12],inactive
same,outcome,[17],inactive
same,outcome,[18],inactive
same,outcome,"TIMP1, TIMP1 (gene 7076)",inactive
same,outcome,[13],inactive
same,outcome,[14],inactive
same,outcome,[15],inactive
CCCCCCCCCCCCN1CCCC1=O,outcome,"MYC, MYC (gene 4609)",inactive
same,outcome,[1],inactive
same,outcome,[2],inactive
same,outcome,[3],inactive
same,outcome,[4],inactive
same,outcome,[5],inactive
same,outcome,[6],inactive
same,outcome,[7],inactive
same,outcome,[8],inactive
same,outcome,[9],inactive
same,outcome,[10],inactive
same,outcome,[11],inactive
same,outcome,[16],inactive
same,outcome,[12],inactive
same,outcome,"TIMP1, TIMP1 (gene 7076)",inactive
same,outcome,[13],inactive
same,outcome,[14],inactive
same,outcome,[15],inactive
CCCCCCCCCCCCCCCS(=O)(=O)Oc1ccccc1,outcome,"MYC, MYC (gene 4609)",inactive
same,outcome,[1],inactive
same,outcome,[2],inactive
same,outcome,[3],inactive
same,outcome,[4],inactive
same,outcome,[5],inactive
same,outcome,[6],inactive
same,outcome,[7],inactive
same,outcome,[8],inactive
same,outcome,[9],inactive
same,outcome,[10],inactive
same,outcome,[11],inactive
same,outcome,[16],inactive
same,outcome,[12],inactive
same,outcome,[17],inactive
same,outcome,[18],inactive
same,outcome,"TIMP1, TIMP1 (gene 7076)",inactive
same,outcome,[13],inactive
same,outcome,[14],inactive
same,outcome,[15],inactive
O=[N+]([O-])c1ccc(O)cc1,outcome,"MYC, MYC (gene 4609)",inactive
same,outcome,[1],inactive
same,outcome,[2],inactive
same,outcome,[3],inactive
same,outcome,[4],inactive
same,outcome,[5],inactive
same,outcome,[6],inactive
same,outcome,[7],inactive
same,outcome,[8],inactive
same,outcome,[9],inactive
same,outcome,[10],inactive
same,outcome,[11],inactive
same,outcome,[12],inactive
same,outcome,[17],inactive
same,outcome,[18],inactive
same,outcome,"TIMP1, TIMP1 (gene 7076)",inactive
same,outcome,[13],inactive
same,outcome,[14],inactive
same,outcome,[15],inactive
CCCOc1sc(C(=O)N2CCC(c3cc(CN)ccc3F)CC2)c(C)c1Br,outcome,"MYC, MYC (gene 4609)",inactive
same,outcome,[1],inactive
same,outcome,[2],inactive
same,outcome,[3],inactive
same,outcome,[4],inactive
same,outcome,[5],inactive
same,outcome,[6],inactive
same,outcome,[7],inactive
same,outcome,[9],inactive
same,outcome,[10],inactive
same,outcome,[11],inactive
same,outcome,[16],inactive
same,outcome,[12],inactive
same,outcome,[18],inactive
same,outcome,"TIMP1, TIMP1 (gene 7076)",inactive
same,outcome,[13],inactive
same,outcome,[14],inactive
same,outcome,[15],inactive
